Test results published in PubChem BioAssay (Tox21).
Where “and” joins values, the source holds several entries; their conditions need not be identical. Equal entries are not always repeated. Inconclusive results are not listed. A number with no mark means an inactive call. Calls of active or inactive are those of the source. Calls follow the shape of the dose curve; as a rule, active = well fitted cell-killing curve with a large enough effect in the repeat runs; inconclusive = weak or mixed curves, or effect the other way; inactive = flat fitted curve, though single readings scatter.

Assay: qHTS assay to identify small molecule antagonists of the estrogen receptor alpha (ER-alpha) signaling pathway using the BG1 cell line in the presence of 0.1 nM 17-beta-estradiol - cell viability counter screen (AID 1259241); also: nearly all actives have a fitted effect of over 40% in size
Conditions: VM7Luc4E2 (BG1) viability, CellTiter-Fluor protease, 22 h, 0.1 nM estradiol agonist added; series mostly up to 92.4 µM; activity change, negative = cytotoxicity: at the top concentration
Procedure, shortened: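 Cytotoxicity counter-screen: live-cell protease activity measured by fluorescence (30 min reagent step) in the same wells. Cells were VM7Luc4E2 with endogenous ER-alpha and ERE-driven luciferase, treated 22 hr at 37C alongside 0.1 nM 17beta-estradiol final.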
% is scaled to controls: 0 for no effect and ±100 for the full control effect; potency is read from the fitted curve at half-maximal effect.

In order of rising “activity change, negative = cytotoxicity” value:
1. COC(=O)[C@]1(C)CCC[C@@]2(C)[C@H]1CC=C1C=C(C(C)C)CC[C@@H]12  -2.45%
2. CCC(=O)OCCc1ccccc1  -1.63%
3. CC[N+](CC)(CC)Cc1ccccc1  0.573%
4. CC(C)c1ccccc1N  2.19%

With `CC1=C(/C=C/C(C)=C/C=C/C(C)=C/C(=O)Nc2ccc(O)cc2)C(C)(C)CCC1` the Potency was 55.9 µM (active) and 11.9 µM (active).

Assay: qHTS assay to identify small molecule antagonists of the androgen receptor (AR) signaling pathway using the MDA cell line in the presence of 0.5 nM R1881 - cell viability counter screen (AID 1259242); also: nearly all actives have a fitted effect of over 45% in size
Conditions: MDA-kb2 viability, CellTiter-Fluor protease fluorescence, 16 h; series mostly up to 92.4 µM; viability change, negative = cytotoxic: at the top concentration
Procedure, shortened: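 Live-cell protease activity was measured by CellTiter-Fluor fluorescence after 30 min. Before that, MDA-kb2 MMTV-luciferase cells had 16 hr at 37C without CO2, exposed to test compounds and 0.5 nM R1881 final.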

In order of falling “viability change, negative = cytotoxic” value:
1. CN1[C@@H]2CC[C@@H]1CC(OC(=O)C(CO)c1ccccc1)C2 (stereo partly specified)  -1.28% [at 42.5 µM]
2. O=C1OC(OC(=O)c2cccnc2Nc2cccc(C(F)(F)F)c2)c2ccccc21 (stereo unspecified)  -2.38% [at 42.5 µM]
3. CCCCCCCC/C=C\CCCCCCCC(=O)NCc1ccc(O)c(OC)c1  -5.85% [at 42.5 µM]

In order of falling “viability change, negative = cytotoxic” value:
1. CCOC(/C=C(\C)CCC=C(C)C)OCC  7.34%
2. C[Si](C)O[Si](C)C  3.08%
3. CN1CN(C)CN(C)C1  2.73%
4. CC(C)c1ccccc1N  1.61%
5. O=Nc1ccc(NO)cc1  1.41%
6. CC[N+](CC)(CC)Cc1ccccc1  0.605%
7. Cc1cccc(C)n1  0.47%
8. COC(=O)[C@]1(C)CCC[C@@]2(C)[C@H]1CC=C1C=C(C(C)C)CC[C@@H]12  0.0205%
9. CCN(CC)c1cccc(C)c1  -0.277%
10. CCCCCCCCCCCCCOP(=O)(O)O  -0.696%
11. C1CC(COCC2CO2)CCC1COCC1CO1 (stereo unspecified)  -0.811%
12. O=C1OC(=O)c2ccc3c4c(ccc1c24)C(=O)OC3=O  -0.866%
13. CCC(=O)OCCc1ccccc1  -1.63%
14. CCC(C)c1ccccc1 (stereo unspecified)  -1.85%
15. Cc1c(C(=O)O)cccc1[N+](=O)[O-]  -2.25%

In the case of `CN1[C@@H]2CC[C@H]1CC(OC(=O)C(CO)c1ccccc1)C2` (stereo partly specified), the Potency is reported as “inactive”.
With `Clc1ccc(C(c2ccccc2Cl)C(Cl)Cl)cc1` (stereo unspecified) the Potency was “inactive”.
For `CC1=C(/C=C/C(C)=C/C=C/C(C)=C/C(=O)Nc2ccc(O)cc2)C(C)(C)CCC1`, the Potency was 23.7 µM (active).
